Measurements taken from paper PMC4336329 (PLoS ONE, 2015).
In all, about 310,000 compounds went through this assay and about 14,000 (4.5%) showed an effect of 50% or more. The effect is printed as a negative number. This is one part of a sample in which strong results are shown more often than they occur.

Molecular target: human ether-à-go-go-related gene (hERG) potassium channel (human, UniProt Q12809)
Experiment: primary screen, population patch clamp on CHO cells stably expressing hERG; higher = less effect of the substance
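Further: peak tail current of the secondary pulse compared with the same well before compound.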

Chain of human ether-à-go-go-related gene (hERG) potassium channel (Q12809 whole entry, looked up): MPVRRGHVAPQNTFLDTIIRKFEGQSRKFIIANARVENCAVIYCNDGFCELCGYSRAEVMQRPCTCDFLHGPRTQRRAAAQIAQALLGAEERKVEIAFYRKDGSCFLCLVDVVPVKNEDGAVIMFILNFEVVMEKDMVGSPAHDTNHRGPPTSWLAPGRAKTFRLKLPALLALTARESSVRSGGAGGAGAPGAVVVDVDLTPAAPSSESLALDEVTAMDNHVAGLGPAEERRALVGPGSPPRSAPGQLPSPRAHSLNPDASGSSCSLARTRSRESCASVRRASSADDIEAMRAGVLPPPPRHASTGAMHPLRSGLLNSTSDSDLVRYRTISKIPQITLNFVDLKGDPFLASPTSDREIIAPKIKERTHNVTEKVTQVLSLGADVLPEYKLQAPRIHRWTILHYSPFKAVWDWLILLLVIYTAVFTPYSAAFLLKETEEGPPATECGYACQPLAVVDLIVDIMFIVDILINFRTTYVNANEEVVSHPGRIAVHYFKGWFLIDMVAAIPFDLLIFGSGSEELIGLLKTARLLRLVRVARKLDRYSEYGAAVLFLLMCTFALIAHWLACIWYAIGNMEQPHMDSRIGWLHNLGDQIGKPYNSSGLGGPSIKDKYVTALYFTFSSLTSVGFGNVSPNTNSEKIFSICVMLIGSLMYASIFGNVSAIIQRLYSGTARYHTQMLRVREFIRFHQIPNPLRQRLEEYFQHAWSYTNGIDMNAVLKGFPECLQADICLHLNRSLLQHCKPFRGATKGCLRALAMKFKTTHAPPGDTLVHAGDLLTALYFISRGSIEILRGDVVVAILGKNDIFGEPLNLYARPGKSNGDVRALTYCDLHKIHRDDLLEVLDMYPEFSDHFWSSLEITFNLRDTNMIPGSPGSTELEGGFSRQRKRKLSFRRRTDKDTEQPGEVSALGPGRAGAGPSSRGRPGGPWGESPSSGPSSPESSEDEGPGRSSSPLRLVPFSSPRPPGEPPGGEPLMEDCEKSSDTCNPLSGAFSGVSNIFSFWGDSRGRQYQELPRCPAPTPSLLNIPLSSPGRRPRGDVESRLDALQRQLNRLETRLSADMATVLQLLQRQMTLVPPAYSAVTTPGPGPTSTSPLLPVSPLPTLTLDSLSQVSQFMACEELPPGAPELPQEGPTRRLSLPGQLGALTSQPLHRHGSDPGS

| SMILES | hERG current change (%, negative = inhibition) at 10uM |
| --- | --- |
| COc1cc(OC)cc(C(=O)Nc2ccc(CN3CCCCC3)cc2)c1 | -14.7% |
| CCNCc1ccccc1OCc1ccccc1.Cl | -3.77% |
| O=C(O)/C=C/c1ccccc1Oc1ccc(Cl)cc1Cl | -8.85% |
| Cc1ccc(C)c(NC(=O)Cc2nc(CCl)cs2)c1 | -14.1% |
| Cc1ccc(SC[C@H](Cc2ccccc2)N2CCN(CCc3ccccc3)CCC2=O)cc1 | -17.9% |
| Cc1ccccc1OCC(=O)N/N=C/c1c(C)nn(-c2ccccc2)c1Cl | 1.74% |
| O=C1CCN(CCc2ccccc2)CCN1[C@H](CSc1ccccc1)Cc1ccccc1 | -77.1% |
| CCN1C(=O)c2ccccc2S(=O)(=O)c2ccc(C(=O)NCCCN(CC(C)C)CC(C)C)cc21 | -12.7% |
| C=CCN(c1ccccc1)S(=O)(=O)c1cccc(C(=O)NC2CCN(Cc3ccccc3)CC2)c1 | -65.3% |
| CCOCCn1c(CN2CCN(c3ccc(F)cc3)CC2)nc2c1c(=O)n(C)c(=O)n2C | -56.2% |
| Cc1ccc(NC(=O)c2sc3ncn(CC(=O)N4CCN(c5ccccn5)CC4)c(=O)c3c2C)cc1Cl | -7.77% |
| CCOC(=O)c1ccc(NC(=S)NCCc2ccccc2)cc1 | 4.14% |
| CCCCn1c(N)nc2ccccc21.Cl | -8.47% |
| CCOc1ccc(-n2c(SCc3ccc(C#N)cc3)nnc2-c2cccnc2)cc1 | -71.9% |
| Cc1nc(SCC(=O)Nc2c(C)nn(C)c2C)c2cnn(-c3ccccc3)c2n1 | 14% |
| O=C(CCCC(=O)N(CC(=O)NC1CCCC1)c1cccc(F)c1)Nc1ccccn1 | 4.77% |
| COc1ccc(/C=N/NC(=O)c2ccoc2C)cc1CN1CCN(c2ccc(F)cc2)CC1 | -76.8% |
| COc1cccc(N2CCN(C(=O)c3cn(Cc4ccccc4)nc3-c3cccnc3)CC2)c1 | -12.9% |
| O=C(Nc1ccc2c(c1)OCO2)Oc1ccccc1 | -7.16% |

| SMILES | hERG current change (%, negative = inhibition) at 10uM |
| --- | --- |
| COc1ccc(N(CC(=O)Nc2cc(C)on2)S(=O)(=O)c2ccc(Cl)cc2)cc1 | 9.89% |
| COc1cccc(/C=C2\SC(=S)N(CCC(=O)NNC(=O)c3ccccc3OC)C2=O)c1 | 18.5% |
| OCC[C@@H]1C[C@H](O)[C@@H](O)[C@@]2(Cc3ccccc3CCO2)O1 | 10.6% |
| O=C(CCc1nnc2ccc(NCc3ccco3)nn12)N1CCN(c2ccccc2)CC1 | -56.3% |
| COc1ccc(-c2cnnc(N/N=C/c3ccc(O)c(O)c3)n2)cc1 | 2.82% |
| Cn1c(-c2ccc3c(c2)OCO3)cnc1N | -16.5% |
| CSCCC1NC2(C(=O)Nc3ccc(Cl)cc32)[C@@H]2C(=O)N(C3CCCC3)C(=O)[C@H]12 (stereo partly drawn) | -8.3% |
| COc1ccc(/C=N/NC(=O)c2ccc(N(C)S(=O)(=O)c3ccccc3)cc2)c(OC)c1 | 6.66% |
| CSCCC(NS(=O)(=O)c1ccc(C)cc1)C(=O)Nc1ccc(C)cn1 (stereo not drawn) | 2.68% |
| N#Cc1ccc(CN2CCN(C(=O)CC(NC(=O)c3ccccc3)c3ccccc3)CC2)cc1 (stereo not drawn) | -81.2% |
| Cc1ccc(N2CCN(C3=NC(=O)/C(=C\c4cn[nH]c4-c4ccccc4)S3)CC2)cc1 | 2.07% |
| COc1ccc(OC)c(C(=O)COC(=O)c2c(OC)cccc2OC)c1 | 8.03% |
| Br.CCCCCCn1ccc(=N)cc1 | 1.66% |
| COc1cccc(C(=O)NNS(=O)(=O)c2ccc(F)cc2)c1 | 9.31% |
| O=P(NS(=O)(=O)c1ccc(Br)cc1)(Oc1ccccc1)Oc1ccccc1 | 12.2% |
| O=C(Cc1ccccc1)Nc1c2c(nn1-c1cccc(Cl)c1)CS(=O)(=O)C2 | -76.2% |
| Cc1cc(C)cc(C(=O)N2CCC(CCC(=O)NC3CC3)CC2)c1 | -2.09% |
| Cc1csc(NC(=O)CCc2c(C)nc3cc(-c4ccc(Cl)cc4)nn3c2C)n1 | -2.4% |
| Cc1ccc(S(=O)(=O)NNC(=S)Nc2c(Cl)cccc2Cl)cc1 | 16.8% |

| SMILES | hERG current change (%, negative = inhibition) at 10uM |
| --- | --- |
| O=C(CCC(=O)Nc1cccc(C(F)(F)F)c1)NCC1CCCO1 (stereo not drawn) | 11.1% |
| COc1ccc(S(=O)(=O)Cc2ccc(C(=O)N3CCN(c4ccccc4F)CC3)o2)cc1 | -52.8% |
| CCC(C(=O)Nc1ccc2c(c1)OCCO2)c1ccccc1 (stereo not drawn) | 13.4% |
| Cc1c(C(C)(C)O)[nH]c2ccc(C#N)cc12 | 26.4% |
| CCN(CC)CCCOC(=O)C(OC(C)C)(c1ccccc1)c1ccccc1.Cl | -31.9% |
| CCOC(=O)c1c(NC(=O)CSc2nnnn2-c2ccccc2)sc2c1CC(C)(C)NC2(C)C | -64.3% |
| Cc1ccc(-n2c(SCC(=O)N3CCOCC3)nnc2-c2cccnc2)cc1C | -16.9% |
| CCOC(=O)c1ccc(NC(=O)CC2C(=O)N(c3ccc(F)cc3)C(=O)N2CCC(C)C)cc1 (stereo not drawn) | -8.43% |
| Cc1ccc(C)c(N2CCN(C(=O)CCS(=O)(=O)c3cccc4nonc34)CC2)c1 | -25.4% |
| O=C(C1=C[C@H](c2coc3ccccc3c2=O)C[C@H](OCCCCO)O1)N1CCOCC1 | -16% |
| Cc1ccc(CSCc2ccc(C(=O)NC3CCCC3)o2)cc1 | -18.2% |
| CCCN(CCC)C1Sc2ccc(C(=O)OC)cc2NC1=O (stereo not drawn) | -9.31% |
| On1c(-c2ccc(Cl)cc2)nc2ccccc21 | 13.9% |
| Cc1cc2cc(CNC(=O)Nc3ccc(Cl)c(Cl)c3)ccc2n1C | 2.71% |
| COc1ccc(CNCc2cc(C)c(OC)cc2C)c(OC)c1.O=C(O)C(=O)O | -54.9% |
| CCOc1ccccc1OCCCC(=O)NNC(=O)c1nn(C)c(=O)c2ccccc12 | -20.3% |
| CCCn1c(N2CCN(C(=O)/C=C/C(=O)O)CC2)nc2ccccc21 | 9.76% |
| COc1ccc(C(=S)N2CCOCC2)cc1OC(=O)c1cccc([N+](=O)[O-])c1 | -39.9% |
| N#Cc1ccc(CSc2nnc(COc3ccccc3)n2-c2ccccc2)cc1 | -52.3% |
